Test results as given in PubChem BioAssay (Tox21).
Results filed as inconclusive are left out. Activity calls are given as the source filed them. Calls come from the whole dose curve; as a rule, active = well fitted curve in the direction sought with a large enough effect in the repeat runs; inconclusive = weak or mixed curves; inactive = no such curve, though single readings can be large; an effect the other way counts as inactive or inconclusive.
% is set by controls: 0 for no effect and ±100 for the full control effect; potency is the fitted concentration of half-maximal effect.
Note: nearly all actives have a fitted effect of over 50% in size.

These compounds were tested against Voltage-gated inwardly rectifying potassium channel KCNH2 (Homo sapiens) (UniProt Q12809) (assay: Human Ether-a-go-go-Related Gene (hERG) channel small molecule antagonists: fluorescence cell-based qHTS assay (AID 1671200;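 for activity change, negative = inhibition: hERG-expressing U2OS cells given a thallium stimulus after FluxOR II dye loading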)). Conditions: hERG-U2OS cells, FluxOR thallium flux fluorescence; series mostly up to 76.8 µM; activity change, negative = inhibition: at the top concentration.
Sequence of Voltage-gated inwardly rectifying potassium channel KCNH2 (Homo sapiens) (Q12809 whole entry, looked up): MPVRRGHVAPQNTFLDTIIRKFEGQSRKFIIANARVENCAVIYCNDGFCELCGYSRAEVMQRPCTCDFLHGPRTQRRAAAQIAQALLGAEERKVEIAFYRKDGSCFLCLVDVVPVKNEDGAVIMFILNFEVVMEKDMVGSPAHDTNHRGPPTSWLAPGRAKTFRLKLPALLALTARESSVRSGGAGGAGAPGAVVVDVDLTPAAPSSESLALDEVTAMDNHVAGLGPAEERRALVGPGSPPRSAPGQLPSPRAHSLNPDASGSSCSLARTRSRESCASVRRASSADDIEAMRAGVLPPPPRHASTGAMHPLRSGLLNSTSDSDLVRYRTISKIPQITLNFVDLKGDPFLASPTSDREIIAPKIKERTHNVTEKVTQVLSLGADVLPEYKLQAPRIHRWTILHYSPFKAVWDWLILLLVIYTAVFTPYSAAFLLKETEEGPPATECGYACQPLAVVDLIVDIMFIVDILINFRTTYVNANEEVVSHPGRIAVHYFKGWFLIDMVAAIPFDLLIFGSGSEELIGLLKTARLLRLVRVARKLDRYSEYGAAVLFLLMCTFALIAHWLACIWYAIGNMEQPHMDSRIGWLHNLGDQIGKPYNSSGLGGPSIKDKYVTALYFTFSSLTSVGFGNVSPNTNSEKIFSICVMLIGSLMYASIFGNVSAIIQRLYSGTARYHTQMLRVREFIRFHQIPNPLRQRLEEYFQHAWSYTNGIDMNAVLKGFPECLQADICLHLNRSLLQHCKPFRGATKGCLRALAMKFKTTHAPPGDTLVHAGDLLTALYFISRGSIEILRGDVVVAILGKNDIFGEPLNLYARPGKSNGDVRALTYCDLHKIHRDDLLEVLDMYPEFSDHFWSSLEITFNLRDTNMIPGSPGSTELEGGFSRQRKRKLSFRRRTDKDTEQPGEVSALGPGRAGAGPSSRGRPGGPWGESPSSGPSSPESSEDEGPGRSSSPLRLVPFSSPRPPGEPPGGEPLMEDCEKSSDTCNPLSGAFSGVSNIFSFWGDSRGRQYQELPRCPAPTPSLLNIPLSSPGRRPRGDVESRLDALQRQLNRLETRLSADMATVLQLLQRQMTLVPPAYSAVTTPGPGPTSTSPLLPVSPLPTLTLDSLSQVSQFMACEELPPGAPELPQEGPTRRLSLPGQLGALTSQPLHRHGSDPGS
Summary of the method: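 Thallium served as the potassium surrogate; its influx into dye-loaded U2OS cells carrying the channel was measured by fluorescence over 2 min.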
In the case of `O=c1c2ccccc2oc2ccccc12`, the “activity change, negative = inhibition” value is reported as 0.0796% (inactive).
For `O=S(=O)(O)c1cc(Cl)c(Cl)cc1Cl`, the “activity change, negative = inhibition” value was 3.12% (inactive).
`O=C(O)c1cc(C(=O)O)cc([N+](=O)[O-])c1` was tested, and the “activity change, negative = inhibition” value was 2.66% (inactive).
For `COc1ccc(/C=C/S(=O)(=O)NC(=O)c2ccc(C)cc2Cl)cc1`, the “activity change, negative = inhibition” value was 7% (inactive).
`COC(=O)Cc1cccc2ccccc12` was tested, and the “activity change, negative = inhibition” value was 1.04% (inactive).
In the case of `CCCC1CCCC(=O)O1` (centres undefined), the “activity change, negative = inhibition” value is reported as 4.94% (inactive).
`CCC1=C(C)CN(C(=O)NCCc2ccc(S(=O)(=O)NC(=O)NC3CCC(C)CC3)cc2)C1=O` (centres undefined) was tested, and the “activity change, negative = inhibition” value was -5.75% [at 35.3 µM] (inactive).
`C[C@H]1C[C@H]2[C@@H]3CCC4=CC(=O)C=C[C@]4(C)[C@@]3(F)[C@@H](O)C[C@]2(C)[C@@]1(O)C(=O)COP(=O)(O)O` was tested, and the “activity change, negative = inhibition” value was -0.615% (inactive).
In the case of `O=C(O)c1c2ccccc2cc2ccccc12`, the “activity change, negative = inhibition” value is reported as 1.35% (inactive).
`CCC(C)C1N=C(C)C(C)S1` (centres undefined) was tested, and the “activity change, negative = inhibition” value was 1.56% (inactive).
`O=c1[nH]nc(-c2ccc([N+](=O)[O-])o2)o1` was tested, and the “activity change, negative = inhibition” value was -0.888% (inactive).
For `CC1=C(C)C(=O)C(C(CCCCCC(=O)O)c2ccccc2)=C(C)C1=O` (centres undefined), the “activity change, negative = inhibition” value was -2.7% [at 35.3 µM] (inactive).
`FC(F)(Cl)C(F)(Cl)Cl` was tested, and the “activity change, negative = inhibition” value was 5.02% (inactive).
For `CCOCCn1c(N2CCCN(C)CC2)nc2ccccc21`, the Potency was 7.56 µM (active).
For `CCCCCCCCNC`, the “activity change, negative = inhibition” value was -6.76% (inactive).
`CCOC(OCC)OCC` was tested, and the “activity change, negative = inhibition” value was -3.01% (inactive).
For `O=C(Nc1ccccc1)c1cc([N+](=O)[O-])ccc1Cl`, the “activity change, negative = inhibition” value was -8.54% (inactive).
`COC=O` was tested, and the activity change, negative = inhibition was -1.77% [at 6.97 µM] (inactive).
`C1=COCCC1` was tested, and the “activity change, negative = inhibition” value was -0.203% (inactive).
In the case of `CCCCOC(=O)C(C)Oc1ccc(Oc2ccc(C(F)(F)F)cn2)cc1` (centres undefined), the Potency is reported as 24.5 µM (active).
In the case of `Nc1ccc(-c2ccc(F)cc2)cc1`, the “activity change, negative = inhibition” value is reported as -7.17% (inactive).
In the case of `CC(C)NC(=O)c1ccccc1N`, the “activity change, negative = inhibition” value is reported as 2.01% (inactive).
For `CCCCOC(=O)CC#N`, the “activity change, negative = inhibition” value was -1.38% (inactive).
For `C=CCCC`, the “activity change, negative = inhibition” value was -1.38% (inactive).
`CCOc1ccccc1O` was tested, and the “activity change, negative = inhibition” value was 2.38% (inactive).
For `CC(C)(O)C(=O)O`, the “activity change, negative = inhibition” value was 3.28% (inactive).
With `O=C(N[C@@H](Cc1ccccc1)[C@@H](O)C(=O)N1C[C@@H](O)[C@@H](O)C1)c1cc2cc(Cl)ccc2[nH]1` the “activity change, negative = inhibition” value was -11% (inactive).
`CCCCCCCCC(=O)OCC(C)OC(=O)CCCCCCCC` (centres undefined) was tested, and the “activity change, negative = inhibition” value was -0.206% (inactive).
`CCOc1ccc(NC(C)=O)cc1N` was tested, and the “activity change, negative = inhibition” value was -1.08% (inactive).
With `Cc1cc(N)n(-c2ccccc2)n1` the “activity change, negative = inhibition” value was -0.58% (inactive).
For `OCC(O)c1ccccc1` (centres undefined), the “activity change, negative = inhibition” value was -0.991% (inactive).
With `Nc1nc(Cl)nc2c1ncn2[C@H]1C[C@H](O)[C@@H](CO)O1` the “activity change, negative = inhibition” value was 4.61% (inactive).
With `C[C@H](N)C(=O)N[C@@H](C)C(=O)NC1[C@H]2CN(c3nc4c(cc3F)c(=O)c(C(=O)O)cn4-c3ccc(F)cc3F)C[C@@H]12` (some centres undefined) the “activity change, negative = inhibition” value was -4.89% [at 35.3 µM] (inactive).
`Cc1c(Cl)cccc1Nc1ccccc1C(=O)O` was tested, and the “activity change, negative = inhibition” value was -13.1% [at 35.3 µM] (inactive).
With `O=[N+]([O-])c1ccc(Cl)cc1Cl` the “activity change, negative = inhibition” value was 1.72% (inactive).
In the case of `S=c1[nH][nH]c(=S)s1`, the “activity change, negative = inhibition” value is reported as -20.6% (inactive).
`CC/C=C\CCO` was tested, and the “activity change, negative = inhibition” value was -4.65% (inactive).

These compounds were tested against Cytochrome P450 3A4 (Homo sapiens) (UniProt P08684) (assay: Cytochrome P450 Family 3 Subfamily A Member 4 (CYP3A4) small molecule antagonists: luciferase reporter qHTS assay (AID 1671201)). Conditions: P450-Glo CYP3A4 enzyme, luciferin luminescence, 1 h; series mostly up to 115 µM; activity change, negative = inhibition: at the top concentration.
Sequence of Cytochrome P450 3A4 (Homo sapiens) (P08684 whole entry, looked up): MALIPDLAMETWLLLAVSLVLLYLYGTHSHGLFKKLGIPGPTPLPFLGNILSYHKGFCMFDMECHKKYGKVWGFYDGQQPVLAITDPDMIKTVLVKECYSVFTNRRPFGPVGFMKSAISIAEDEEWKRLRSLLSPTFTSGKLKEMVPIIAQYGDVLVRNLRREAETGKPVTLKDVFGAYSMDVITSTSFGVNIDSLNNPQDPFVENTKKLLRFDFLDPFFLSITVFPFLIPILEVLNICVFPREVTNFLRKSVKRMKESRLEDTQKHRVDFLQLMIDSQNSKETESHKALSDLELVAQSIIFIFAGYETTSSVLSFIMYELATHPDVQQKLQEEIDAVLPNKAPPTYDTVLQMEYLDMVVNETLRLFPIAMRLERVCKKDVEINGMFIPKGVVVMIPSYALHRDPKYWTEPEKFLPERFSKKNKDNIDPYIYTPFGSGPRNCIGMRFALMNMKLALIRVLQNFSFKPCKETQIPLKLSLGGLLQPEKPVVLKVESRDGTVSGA
Summary of the method: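 Relative luminescence units after 20 min with luciferin detection reagent served as read-out. Beforehand, CYP3A4 turned over a proluciferin substrate for 1 h at room temperature with NADPH regeneration, following 10 min compound preincubation.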
In the case of `O=S(=O)(O)c1cc(Cl)c(Cl)cc1Cl`, the “activity change, negative = inhibition” value is reported as 46.1% (inactive).
For `O=C(O)c1cc(C(=O)O)cc([N+](=O)[O-])c1`, the “activity change, negative = inhibition” value was 35.4% (inactive).
`C[C@@H](O)[C@H]1C(=O)N2C(C(=O)O)=C(S[C@@H]3CN[C@H](CNS(N)(=O)=O)C3)[C@H](C)[C@H]12` was tested, and the Potency was 3.89 µM (active).
For `CCCC1CCCC(=O)O1` (centres undefined), the Potency was 39.9 µM (active).
In the case of `C[C@H]1C[C@H]2[C@@H]3CCC4=CC(=O)C=C[C@]4(C)[C@@]3(F)[C@@H](O)C[C@]2(C)[C@@]1(O)C(=O)COP(=O)(O)O`, the “activity change, negative = inhibition” value is reported as 1.22% (inactive).
In the case of `O=C(O)c1c2ccccc2cc2ccccc12`, the “activity change, negative = inhibition” value is reported as -11.7% (inactive).
In the case of `CC1=C(C)C(=O)C(C(CCCCCC(=O)O)c2ccccc2)=C(C)C1=O` (centres undefined), the “activity change, negative = inhibition” value is reported as -14.5% [at 52.9 µM] (inactive).
In the case of `FC(F)(Cl)C(F)(Cl)Cl`, the “activity change, negative = inhibition” value is reported as 6.44% (inactive).
With `CCCCCCCCNC` the “activity change, negative = inhibition” value was -12% (inactive).
For `CCOC(OCC)OCC`, the “activity change, negative = inhibition” value was 2.35% (inactive).
`O=C(Nc1ccccc1)c1cc([N+](=O)[O-])ccc1Cl` was tested, and the Potency was 35.6 µM (active).
For `COC=O`, the activity change, negative = inhibition was 11.4% [at 10.5 µM] (inactive).
`C1=COCCC1` was tested, and the “activity change, negative = inhibition” value was 5.52% (inactive).
For `Nc1ccc(-c2ccc(F)cc2)cc1`, the Potency was 11.2 µM (active).
For `CCCCOC(=O)CC#N`, the “activity change, negative = inhibition” value was -34.5% (inactive).
`C=CCCC` was tested, and the “activity change, negative = inhibition” value was 1.69% (inactive).
With `CCOc1ccccc1O` the “activity change, negative = inhibition” value was -0.85% (inactive).
For `CC(C)(O)C(=O)O`, the “activity change, negative = inhibition” value was 1.85% (inactive).
In the case of `CCCCCCCCC(=O)OCC(C)OC(=O)CCCCCCCC` (centres undefined), the “activity change, negative = inhibition” value is reported as -13.8% (inactive).
`CCc1ccc2c(c1)C(=O)c1ccccc1C2=O` was tested, and the Potency was 17.8 µM (active).
`Cc1cc(N)n(-c2ccccc2)n1` was tested, and the “activity change, negative = inhibition” value was -26.6% (inactive).
In the case of `OCC(O)c1ccccc1` (centres undefined), the “activity change, negative = inhibition” value is reported as 6.04% (inactive).
In the case of `Nc1nc(Cl)nc2c1ncn2[C@H]1C[C@H](O)[C@@H](CO)O1`, the “activity change, negative = inhibition” value is reported as -13.7% (inactive).
For `C[C@H](N)C(=O)N[C@@H](C)C(=O)NC1[C@H]2CN(c3nc4c(cc3F)c(=O)c(C(=O)O)cn4-c3ccc(F)cc3F)C[C@@H]12` (some centres undefined), the Potency was 12.3 µM (active).
With `Cc1c(Cl)cccc1Nc1ccccc1C(=O)O` the “activity change, negative = inhibition” value was 44.2% [at 52.9 µM] (inactive).
In the case of `O=[N+]([O-])c1ccc(Cl)cc1Cl`, the “activity change, negative = inhibition” value is reported as 19.2% (inactive).
With `CC/C=C\CCO` the “activity change, negative = inhibition” value was 3.66% (inactive).
